Source: PubChem BioAssay
Cycloheximide cs: Cycloheximide Counterscreen for Small Molecule Inhibitors of Shiga Toxin; max response, %; 12% of 300,000 active; cell reporter, cycloheximide protein synthesis inhibition counterscreen; in the data active = max response mostly above about 13%, no sharp cut-off; inactive = mostly below about 14%; note: read at 38.3 µM for the half of the compounds with a filed dose; 0% is about no effect
AmpC detergent: qHTS Inhibitors of AmpC Beta-Lactamase (assay with detergent); P00811; 0.041% of 370,000 active; AmpC hydrolysis of nitrocefin, absorbance 480 nm, 0.01% Triton; Potency, µM (titrated, usually from 114 µM), for inactives: at the top dose activity change, negative = inhibition, actives largely listed as inhibitors;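 note: potency is the fitted concentration of half-maximal effect; 0% = no-compound wells and -100% = no-enzyme wells; nearly all actives have a fitted effect of over 25% in size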
Target sequence (P00811 whole entry, looked up): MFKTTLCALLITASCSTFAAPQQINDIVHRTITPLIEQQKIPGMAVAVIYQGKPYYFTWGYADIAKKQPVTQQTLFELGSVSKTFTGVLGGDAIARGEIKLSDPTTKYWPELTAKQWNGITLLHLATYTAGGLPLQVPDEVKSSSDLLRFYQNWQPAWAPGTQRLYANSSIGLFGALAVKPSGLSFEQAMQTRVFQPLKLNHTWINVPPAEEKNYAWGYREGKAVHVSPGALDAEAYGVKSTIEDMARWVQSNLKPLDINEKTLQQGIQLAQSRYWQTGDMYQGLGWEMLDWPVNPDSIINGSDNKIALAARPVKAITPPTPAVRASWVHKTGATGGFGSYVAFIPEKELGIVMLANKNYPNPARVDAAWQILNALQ
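20 mM phosphate pH 7.0 + 0.01% (detergent screen) or 0.0001% Triton X-100; 5.3 nM AmpC reagent; cpd preinc 15 min RT; nitrocefin (800 uM stock) to start; A480 q20 s × 4 min; Activity was normalised to no-enzyme and no-compound control wells.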
AmpC no deterg: qHTS Inhibitors of AmpC Beta-Lactamase (assay without detergent); 0.52% of 330,000 active; AID 485341, 2010; Potency, µM (highest dose often 57.1 µM), inactives show at the top dose activity change, negative = inhibition, most hits filed as inhibitors; AmpC nitrocefin hydrolysis, absorbance 480 nm, 0.0001% Triton; P00811;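 note: potency is the fitted concentration of half-maximal effect; plate controls were no compound for no effect and no enzyme for full effect; nearly all actives have a fitted effect of over 20% in size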
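AmpC (5.3 nM in the dispensed reagent) in 20 mM phosphate pH 7.0 with 0.01% (detergent screen) or 0.0001% Triton X-100 was preincubated with compounds for 15 min at room temperature. Nitrocefin was then added from an 800 uM solution, and hydrolysis was followed at 480 nm.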
NS1 inh: qHTS Assay for Inhibitors of Influenza NS1 Protein Function; Potency, µM (titrated, usually from 46.1 µM), inactives show at the top dose activity, positive = more growth; 0.4% of 270,000 active; AID 2326, 2010; calls by dose curve; note: potency is the fitted concentration of half-maximal effect; actives are rising curves; nearly all actives have a fitted effect of over 50% in size
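Recovery from NS1-induced slow growth read by OD600 in budding yeast switched to galactose assay medium (pH 6.0, -URA) at 1:100 dilution. Compound 23 nl per well; the matching strain lacking NS1 serves as control.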
Shiga inhibitor: A qHTS for Small Molecule Inhibitors of Shiga Toxin; Vero cells, Shiga toxin protein synthesis inhibition reporter; AID 2315, 2010; 9.2% of 290,000 active; inhibition, % at 38.7 µM; in the data active = inhibition mostly above about 28%, no sharp cut-off; inactive = mostly below about 43%; note: 0% is about no effect
* = called active by the depositor; ? = inconclusive; . = not tested or not shown. The entries come from a sample that favours hits as a whole. Unless noted, calls come from the whole dose curve; as a rule, active = well fitted curve in the direction sought with a large enough effect; inconclusive = small, poorly fitted or top-dose-only effect, or another doubt; inactive = no such curve, though single readings can be large; an effect the other way counts as inactive or inconclusive.

SMILES	Cycloheximide cs	AmpC detergent	AmpC no deterg	NS1 inh	Shiga inhibitor
CCOc1cc(C(=O)N2CC(=O)Nc3ccc(C)cc3C2c2ccccc2)cc(OCC)c1OCC (stereo not drawn)	.	2.1%	.	.	.
O=C(NC1CCCC1)C(c1ccncc1)N(C(=O)Cn1nnc(-c2ccccc2F)n1)c1cccc(F)c1 (stereo not drawn)	-3.0	-12.5%	-6.3%	13.5%	-6.4
CCOC(=O)c1cc(-c2ccccc2)n(CCC(=O)Nc2ccc(OC)c(Cl)c2)c1C	.	3.1%	.	.	.
CC(C)OC(=O)c1c(NC(=O)c2cccs2)sc2c1CCCC2	5.0	-11.0%	-19.3%	-6.5%	36.4
COc1ccc(Cn2c(C(=O)O)c(CNCc3ccco3)c3ccc(OC)cc32)cc1	.	-0.7%	.	.	.
Cc1ccc(NC(=O)Cn2c(-c3nonc3N)nc3ccccc32)cc1C	.	5.1%	.	.	.
Cc1nc(N2CCOCC2)c2cc(-c3ccccc3)sc2n1	14.1*	-0.7%	68.2%	-92.9%	8.8
COc1ccc2sc(N(CCN(C)C)C(=O)c3ccc4ccccc4c3)nc2c1	21.1*	-0.4%	1.7%	-15.3%	20.8
Cc1cc(Cl)ccc1OCCCC(=O)N1CCOCC1	36.9*	-13.3%	31.2%	-63.0%	70.7*
CCCCC1CCC(c2nc(-c3cccnc3)no2)CC1 (stereo not drawn)	15.2	-0.9%	-4.3%	6.6%	-16.2
COc1ccc(C(=O)NNC(=S)NC(=O)C(C)(C)C)cc1	20.5	-11.8%	-18.1%	.	20.1
O=[N+]([O-])c1ccc(NNC(=S)Nc2ccc(F)cc2)cc1	27.5*	-4.5%	-51.1%	2.8%	85.6*
COc1ccc(S(=O)(=O)NC2CCc3ccccc32)cc1OC (stereo not drawn)	-0.6	1.4%	-16.5%	-11.0%	20.9
CC(=O)Nc1ccc(C(=O)OCC(=O)/C(C#N)=C(\C)N)cc1	25.0*	-3.4%	-19.1%	9.6%	16.4
Cc1ccc(O)c(NC(=O)c2ccc3c(c2)C(=O)N(CC(C)C)C3=O)c1	33.2*	?	-9.9%	6.2%	.
CCN1C(=O)c2ccccc2S(=O)c2ccc(C(=O)N3CCN(c4cccc(Cl)c4)CC3)cc21 (stereo not drawn)	.	-11.1%	.	.	.
O=C(Nc1ccc2nc(-c3ccc4nc[nH]c4c3)[nH]c2c1)c1cccs1	-1.4	-3.2%	-3.4%	-9.6%	1.1
COCCc1nn2c(=O)cc(COC(=O)c3ccc(Br)cc3)nc2s1	.	21.2%	.	.	.
CSc1ccc(C(=O)/C=C/c2ccc(N)cc2)cc1	54.6*	-1.0%	-8.3%	-32.0%	76.8*
CC(C)(C)C(=O)/C=c1\[nH]c(=O)/c(=C\c2ccc(F)cc2)s1	11.2*	-6.6%	-28.9%	-4.5%	17.8
Cc1cc(C)n(-c2nc3ccccc3c(=O)n2OCC#N)n1	38.3*	2.4%	-6.3%	-39.2%	115.1*
Fc1cccc(Cl)c1CSc1nnc2ccccn12	42.3*	-4.5%	-12.0%	.	91.0*
CCOC(=O)C(C(=O)OCC)N(Cc1cc(OC)ccc1OC)C(=O)C1CC(CO[Si](C)(C)C(C)(C)C)=CN1C(=O)OC(C)(C)C (stereo not drawn)	22.9	.	.	.	5.3
COc1ccc(NC(=O)CCOc2ccccc2)c(OC)c1	20.1*	-14.9%	-6.6%	-12.3%	31.7
COc1ccc2oc(C(=O)N(C)Cc3ccc(OC(F)F)cc3)c(C)c2c1	15.1	1.2%	27.3%	-20.6%	4.8
SMILES	Cycloheximide cs	AmpC detergent	AmpC no deterg	NS1 inh	Shiga inhibitor
O=C(Cc1c(F)cccc1Cl)NNC(=O)Nc1ccc2c(c1)OCO2	-4.0	1.1%	-15.9%	5.6%	-7.0
CC(=O)c1c(C)[nH]c(C(=O)OCC(=O)c2c[nH]c3ccccc23)c1C	.	-2.2%	41.6%	.	.
CC1=C(C(N)=O)C(c2ccccc2F)NC(=O)N1 (stereo not drawn)	0.2	-3.8%	-0.1%	10.4%	11.8
CC(=O)Nc1sc(/C(C#N)=C/c2ccc(Cl)c(Cl)c2)nc1-c1ccc(C)cc1	-2.2	-3.0%	4.47µM*	45.3%	-5.7
COc1ccc(OC)c(C2CC(=O)c3c([nH]c(C(=O)OCc4ccc(C)cc4)c3C)C2)c1 (stereo not drawn)	.	-9.9%	.	.	.
CCOc1ccc2cc(C#N)c(SCC(=O)N3CCOCC3)nc2c1	30.0*	6.8%	48.3%	1.7%	101.0*
C/C(N)=C(/C#N)C(=O)COC(=O)c1cccc(O)c1	17.2	-14.8%	-19.3%	.	97.3*
O=C(NCC1CCCO1)c1cc2cc(Cl)ccc2[nH]1 (stereo not drawn)	32.5*	-3.3%	-17.2%	3.0%	43.4*
O=C(O)c1cc(NC(=O)c2ccc3c(c2)C(=O)N(Cc2cccnc2)C3=O)cc(C(=O)O)c1	0.6	-2.7%	-9.5%	-3.5%	-10.5
